Screening data deposited in PubChem by National Center for Advancing Translational Sciences (NCATS).
Rows were chosen to be rich in hits. Some 6.8% of all compounds tested hit in one or more screens of this group.
SW480 rerep: DNA re-replication induction in SW480 cells; SW480 DNA re-replication, Hoechst DNA content imaging, 48 h; Potency, µM (series often up to 46.1 µM), without a hit: at the highest dose re-replication activation, actives largely listed as activators; actives 1.8% (n = 340,000); AID 624297; also: % of control where 0% means no effect; nearly all actives have a fitted effect of over 55% in size
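Readout is total intensity of Hoechst-stained nuclei, excited at 405 nm and collected at 500-530 nm. Compound treatment lasted 48 hr at 37 C in 5% CO2 before staining.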
KB-V1 MDR tox: KB-V1 MDR subline cytotoxicity; Potency, µM (top dose mostly 46.1 µM), hits mostly cytotoxic; actives 3.4% (n = 400,000); KB-V1 MDR cells viability, CellTiter-Glo, 72 h; also: % is scaled to controls: 0 for no effect and ±100 for the full control effect; nearly all actives have a fitted effect of over 60% in size
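In this primary screen, KB-V1 cells overexpressing P-gp are incubated with library compounds (lowest to highest concentration) for 72 h at 37 degrees C before a luminescent ATP viability read.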
PINK1 expr mod: PINK1 expression modulation | PINK1 immunofluorescence, high-content cytometry, 24 h | Potency, µM (highest dose often 76.6 µM), for inactives: at the top dose activation (PINK1 increase), actives largely listed as activators | actives 0.2% (n = 410,000) | AID 624263; active = well fitted activation curve with a large enough effect; inconclusive = small, poorly fitted or top-dose-only effect; cell line not stated here; also: % of control where 0% means no effect; nearly all actives have a fitted effect of over 65% in size
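Stable cell line, 250 cells/well, 12 h attachment; compounds pinned at 5 concentrations, 24 h; CCCP control. Fixed with nuclear dye, primary antibodies 12 h at 10 degrees C, secondary plus cell stain; laser-scanning cytometer read.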
PTAP TSG101 blk: blocks PTAP/TSG101 interaction to inhibit HIV-1 budding. Potency, µM (highest dose often 115 µM), for inactives: top-dose activity change, negative = inhibition, most hits filed as inhibitors. Fluorescence polarization, FITC-PTAP peptide / Tsg101 binding. Q99816. AID 493005. 340,000 tested, under 10 active; active = well fitted inhibition curve with a large enough effect in the main read-out, with a control signal flat, not every such curve was filed as active; inconclusive = small, poorly fitted or top-dose-only effect, or effect the other way, or a change in a side signal; inactive = no such curve, though single readings can be large or run the other way; also: % of control where 0% means no effect
Target sequence (Q99816 whole entry, looked up): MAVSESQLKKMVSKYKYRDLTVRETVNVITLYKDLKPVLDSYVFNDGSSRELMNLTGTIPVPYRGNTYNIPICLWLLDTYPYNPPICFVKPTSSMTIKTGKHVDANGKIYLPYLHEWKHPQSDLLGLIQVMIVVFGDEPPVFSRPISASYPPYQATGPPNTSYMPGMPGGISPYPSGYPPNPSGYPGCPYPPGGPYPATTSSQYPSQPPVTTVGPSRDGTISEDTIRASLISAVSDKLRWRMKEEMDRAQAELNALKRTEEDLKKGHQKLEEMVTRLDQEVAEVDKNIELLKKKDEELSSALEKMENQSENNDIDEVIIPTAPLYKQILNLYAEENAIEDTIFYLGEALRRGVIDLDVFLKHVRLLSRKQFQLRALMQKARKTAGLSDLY
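FP read-out: FITC-PTAP peptide, 50 nM final, binding Tsg101 binding domain, 10 uM final; 20 min, r.t.; 10 mM HEPES pH 7.5, 0.15 M NaCl, 0.01% Tween 20, 3 mM EDTA, 0.1 mM TCEP.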
KB-3-1 cytotox: KB-3-1 parental cell cytotoxicity; KB-3-1 viability, CellTiter-Glo ATP luminescence, 72 h; Potency, µM (top dose mostly 46.1 µM), hits mostly cytotoxic; actives 1.4% (n = 400,000); AID 1347075; also: % is scaled to controls: 0 for no effect and ±100 for the full control effect; nearly all actives have a fitted effect of over 60% in size
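72 h, 37 °C compound treatment of KB-3-1 parental cells; CellTiter-Glo added, 10 min, luminescence read. Data corrected against DMSO-only plates and normalized before curve fitting.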
MCF10A rereplic: DNA re-replication induction in MCF 10a cells; actives 2.9% (n = 350,000); AID 624296; Potency, µM (series often up to 46.1 µM), without a hit: at the top dose activity, positive = re-replication, actives largely listed as activators; MCF 10A DNA re-replication, Hoechst nuclear intensity, 48 h; also: % of control where 0% means no effect; nearly all actives have a fitted effect of over 50% in size
* marks the source's active call; other numbers are inactive results; [ ] = dose if it differs, or a comment. Unless noted, calls follow the shape of the dose curve; as a rule, active = well fitted curve in the direction sought with a large enough effect; inconclusive = small, poorly fitted or top-dose-only effect, or another doubt; inactive = no such curve, though single readings can be large; an effect the other way counts as inactive or inconclusive. Potency is read from the fitted curve at half-maximal effect.

`CSc1ccccc1C(=O)OCC(=O)Nc1ccc(N2CCOCC2)cc1` gave SW480 rerep 0%, KB-V1 MDR tox 21µM*, PINK1 expr mod 5%, PTAP TSG101 blk 0%, KB-3-1 cytotox inactive and MCF10A rereplic 2%.
`CCS(=O)(=O)N1CC(=O)N(c2ccc(Cl)cc2C)C(C)(C(=O)NC2CCCCCC2)C1` (stereo not drawn) gave KB-V1 MDR tox inactive, PINK1 expr mod 0% and KB-3-1 cytotox inactive.
`COc1ccc(CCC(=O)N2CCN(S(=O)(=O)c3ccc(OC(F)(F)F)cc3)CC2)cc1` gave SW480 rerep -1%, KB-V1 MDR tox 16µM*, PINK1 expr mod -1%, PTAP TSG101 blk -5%, KB-3-1 cytotox inactive and MCF10A rereplic 4%.
Screening CCN(CC)C(=O)Oc1ccc2c(=O)c(-c3ccc(OC)cc3)coc2c1 returned SW480 rerep inconclusive, KB-V1 MDR tox 12µM*, PINK1 expr mod -5%[38.3 µM], PTAP TSG101 blk -4%, KB-3-1 cytotox inconclusive and MCF10A rereplic 13µM*.
For O=C(NCC1CCCO1)c1ccc(CS(=O)(=O)c2ccc(Cl)cc2)o1 (stereo not drawn) the results were SW480 rerep -6%, KB-V1 MDR tox 23µM*, PINK1 expr mod -1%[38.3 µM], PTAP TSG101 blk -8%, KB-3-1 cytotox inactive and MCF10A rereplic 24%.
O=C(C[n+]1cccc2cccc(O)c21)c1ccc(F)cc1 was read as KB-V1 MDR tox inactive and KB-3-1 cytotox inactive.
`COc1ccc(-n2nc(C(=O)Nc3ccc4c(c3)OCO4)c3c4ccccc4n(C)c3c2=O)cc1` gave SW480 rerep -2%, KB-V1 MDR tox inactive, PINK1 expr mod 0%, PTAP TSG101 blk -4%, KB-3-1 cytotox inactive and MCF10A rereplic 2%.
Screening Cc1ccc(Cn2c(=O)n(Cc3ccccc3Cl)c(=O)c3ccccc32)cc1 returned KB-V1 MDR tox inconclusive, PINK1 expr mod -1% and KB-3-1 cytotox inactive.
CC1=C(C(=O)N2CCCCCC2)CC(CC(=O)NCCCCc2ccccc2)C(=O)N1CCC1=CCCCC1 (stereo not drawn) was read as KB-V1 MDR tox 16µM*, PINK1 expr mod inconclusive and KB-3-1 cytotox inconclusive.
Screening O=C(NNC(=S)NCc1ccccc1)c1ccccc1OC(F)F returned SW480 rerep -75%, KB-V1 MDR tox inactive, PINK1 expr mod 2%, PTAP TSG101 blk -4%, KB-3-1 cytotox inactive and MCF10A rereplic 0%.
For O=C(Nc1nc2c(s1)CCCC2)c1ccc(S(=O)(=O)N2CCCc3ccccc32)cc1 the results were SW480 rerep 8%, KB-V1 MDR tox 2.6µM*, PINK1 expr mod 2%, PTAP TSG101 blk -14%, KB-3-1 cytotox 5.8µM* and MCF10A rereplic inconclusive.
Screening CCc1nnc(NS(=O)(=O)c2ccc(NC(=S)NC(=O)c3ccc(OC)c(OC)c3)cc2)s1 returned SW480 rerep 18µM*, KB-V1 MDR tox inactive, PINK1 expr mod 1%, PTAP TSG101 blk 0%, KB-3-1 cytotox inactive and MCF10A rereplic inconclusive.
`Cc1cc(C)c(OCC(=O)Nc2nc3ccccc3[nH]2)c(C)c1` gave SW480 rerep -29%, KB-V1 MDR tox inactive, PINK1 expr mod 2%, PTAP TSG101 blk 0%, KB-3-1 cytotox inactive and MCF10A rereplic 0.82µM*.
`CCOc1ccc(NC(=O)[C@H](Cc2ccccc2)N2Cc3ccccc3C2=O)cc1` gave KB-V1 MDR tox inactive, PINK1 expr mod 4% and KB-3-1 cytotox inactive.
For CSc1nsc(/C=C/Nc2ccc(O)cc2C)c1C#N the results were SW480 rerep 23µM*, KB-V1 MDR tox inactive, PINK1 expr mod 4%, PTAP TSG101 blk 20%, KB-3-1 cytotox inactive and MCF10A rereplic inconclusive.
O=C(O)C1C(C(=O)O)C1(c1ccccc1)c1ccccc1 (stereo not drawn) was read as SW480 rerep -1%, KB-V1 MDR tox inactive, PINK1 expr mod 1%, PTAP TSG101 blk 0%, KB-3-1 cytotox inactive and MCF10A rereplic -1%.
For CCCCCn1c(CN2CCN(C)CC2)nc2c1c(=O)n(C)c(=O)n2C the results were SW480 rerep -14%, KB-V1 MDR tox inactive, PINK1 expr mod -2%, PTAP TSG101 blk -13%, KB-3-1 cytotox inactive and MCF10A rereplic -2%.
`O=C(/C=C\c1cccs1)c1c(O)ccc2ccc(=O)oc12` gave SW480 rerep 5%, KB-V1 MDR tox inactive, PINK1 expr mod -1%, PTAP TSG101 blk 0%, KB-3-1 cytotox inconclusive and MCF10A rereplic 21µM*.
`Cc1ccc(C(=O)Nc2nnc(S(=O)(=O)N3CCCc4ccccc43)s2)cc1` gave KB-V1 MDR tox inactive, PINK1 expr mod 1% and KB-3-1 cytotox inactive.
For CC(=O)N1N=C(c2ccco2)CC1c1cccs1 (stereo not drawn) the results were SW480 rerep -2%, KB-V1 MDR tox inactive, PTAP TSG101 blk -5%, KB-3-1 cytotox inactive and MCF10A rereplic -3%.
`COc1cc(C(=O)Nc2ccc(-c3nnc(-c4ccco4)o3)cc2)cc(OC)c1OC` gave SW480 rerep -2%, KB-V1 MDR tox inconclusive, PINK1 expr mod -1%, PTAP TSG101 blk -3%, KB-3-1 cytotox inactive and MCF10A rereplic inconclusive.
CCCOc1ccc(/C=C/C(=O)Nc2ccc([N+](=O)[O-])cc2)cc1 was read as SW480 rerep 3%, KB-V1 MDR tox 26µM*, PINK1 expr mod inconclusive, PTAP TSG101 blk -1%, KB-3-1 cytotox 7.3µM* and MCF10A rereplic 15µM*.
CC(C)c1ccc(S(=O)(=O)c2cnc(SCC(=O)Nc3ccc4c(c3)OCCO4)[nH]c2=O)cc1 was read as KB-V1 MDR tox inactive, PINK1 expr mod 1% and KB-3-1 cytotox inactive.
For CCn1c(-c2csc(C(C)C)c2)n[nH]c1=S the results were SW480 rerep -2%, KB-V1 MDR tox 21µM*, PINK1 expr mod 0%, PTAP TSG101 blk -4%, KB-3-1 cytotox inactive and MCF10A rereplic -5%.
Screening CSc1ccc(NC(=O)N2CCN(c3nc4ccccc4s3)CC2)cc1 returned SW480 rerep 2%, KB-V1 MDR tox 2.6µM*, PINK1 expr mod 12%[38.3 µM], PTAP TSG101 blk -4%, KB-3-1 cytotox inconclusive and MCF10A rereplic 4%.
`CC(C)COc1cccc(-c2cc(C(=O)N/N=C/c3ccncc3)c3ccccc3n2)c1` gave SW480 rerep 4%, KB-V1 MDR tox inconclusive, PINK1 expr mod 4%, PTAP TSG101 blk inconclusive, KB-3-1 cytotox inconclusive and MCF10A rereplic 18µM*.
